# Source: PubChem BioAssay
# A selection: hits, their analogues and other compounds. The true share with any hit is near 5.7%.
# DAX1 inh-1 – inhibitors of human orphan nuclear receptor DAX1 (NR0B1); HEK293 Gal4-DAX1 luciferase reporter, luminescence; 340,000 tested, 0.99% active; inhibition, % at 6.75 µM;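 active means inhibition above the mean over all tested compounds plus 3 SD, cut at about 4.2% in these data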;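 further: 0% = DAX1-transfected cells with DMSO and 100% = empty-vector control cells with DMSO; inhibition shows as a rise in luminescence from relieved DAX1 repression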
# DAX1 inh-2 – DAX1 (NR0B1) inhibition, primary screen; 370,000 tested, 1.1% active; AID 652010; inhibition, % at 6.8 µM; HEK293T StAR-luciferase reporter, SF-1/DAX-1 repression relief;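 active means inhibition above the mean over all tested compounds plus 3 SD, cut at about 3.6% in these data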;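 further: 0% = DAX-1 cells with DMSO and 100% = cells lacking DAX-1 with DMSO; higher inhibition means more luminescence from relief of DAX-1 repression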
# ssDAF12 agonist – S. stercoralis DAF-12 activation, primary screen | HEK293 ssDAF-12/GRIP1 lit1-tk-luc reporter, luminescence; % of 3 µM dafachronic acid response | activation, % at 6.8 µM | 370,000 tested, 1% active | AID 652126;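 active means activation above the mean over all tested compounds plus 3 SD, cut at about 0.9% in these data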;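 further: 0% = DMSO-only wells and 100% = 3 µM delta7-dafachronic acid wells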
# hcDAF12 agonist – activates DAF-12 receptor from parasite H. contortus | AID 652067 | activation, % at 6.8 µM | HEK293 hcDAF-12 lit1-tk-luc reporter, luminescence; 0% DMSO, 100% Δ7-dafachronic acid | 370,000 tested, 1.4% active;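 active means activation above the mean of all tested compounds plus 3 SD, cut at about 5.5% in these data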;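 further: 100% = response to 3 µM Δ7-dafachronic acid high control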
# hgDAF-12 ag – activates the H. glycines DAF-12 receptor ligand-binding domain; 370,000 tested, 1.8% active; activation, % at 6.8 µM; AID 687014; HEK293 GAL4-hgDAF12 UAS-luciferase reporter, agonist luminescence; normalized to butyrate control;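 active means activation above a cutoff set at the mean of all screened compounds plus 3 SD, cut at about 10% in these data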;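 further: 0% = DMSO wells and 100% = sodium butyrate wells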
# AHR activator – human AHR activation | P35869 | AHR-responsive luciferase reporter cells, luminescence | activation, % at 5 µM | 320,000 tested, 2.5% active | AID 2796; in the data active means activation above about 47%;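 further: 0% = vehicle wells and 100% = reference agonist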
# * marks the source's active call; other numbers are inactive results; . = no result shown.
SMILES,DAX1 inh-1,DAX1 inh-2,ssDAF12 agonist,hcDAF12 agonist,hgDAF-12 ag,AHR activator
CC1CCc2nn(CC(=O)N3CCc4ccccc43)cc2C1 (stereo not drawn),4.6*,1,0,3,3,7
O=[N+]([O-])c1cccc(-c2ccc(/C=N/NC(=S)Nc3ccccc3)o2)c1,-1,-1,-1,1,4,65*
O=C1CCC(=O)c2oc3ccccc3c2N1,-1,0,-1,-1,1,0
COCC(=O)N1CCN(C(=O)C(=O)c2cccc(C(F)(F)F)c2)CC1,.,0,-1,0,1,.
CN(C)C(=O)C(=O)c1c(-c2ccccc2)cc2ccccn12,1,1,-1,-2,-4,-4
COc1cc2c(c3c1c(=O)c1cccc(F)c1n3C)C=CC(C)(C)O2,.,-2,-2,0,-4,.
COc1ccc(CN2CCC(CNC(=O)NC3CCCC3)CC2)cc1,.,0,-1,1,0,.
COc1ccc(S(=O)(=O)N2CCOCC2)cc1NC(=O)CSc1cccc[n+]1[O-],0,0,-2,-1,2,2
COc1ccc2c(c1)[C@@]1(OCCC=C[C@H]1C)C(=O)N2C/C=C(\C)CCC=C(C)C,.,0,-1,-2,0,.
COc1ccc(N2C(=O)[C@@H]3[C@H](C2=O)[C@H]2c4ccccc4C=CN2[C@@H]3C(=O)Nc2ccccc2)cc1,2,0,1,6.1*,2,56*
COc1cc(/C=N/NC(=O)Nc2ccccc2)ccc1OC(C)=O,1,1,0,3,12*,13
CCCC(=O)Nc1sc(C(=O)Nc2cccc(N)c2)c(C)c1C(=O)OC,0,3.9*,-1,1,7,14
O=C(NCCCc1ccccc1)Nc1cccc(Cl)c1,0,0,-1,-1,3,-1
Cc1noc(C)c1NC(=O)N(C)C[C@H]1Oc2ccc(NC(=O)C3CC3)cc2C(=O)N([C@H](C)CO)C[C@@H]1C,0,0,-1,0,0,1
CCCCn1c(N)c(N(CCOC)C(=O)CSCc2ccc(C)cc2)c(=O)[nH]c1=O,0,-2,-1,-1,0,1
Cc1ccc(NC2CCCN(C(=O)C3CCCCC3)C2)cc1C (stereo not drawn),0,0,-1,0,1,60*
Cc1cccc(C)c1OCCSc1nc2ccccc2n1CC(=O)O,0,0,-2,-1,1,3
COc1ccc2c(CC(=O)Nc3ccc4nc(N5CCOCC5)sc4c3)coc2c1,-1,-1,-1,2,-2,.
C#Cc1ccc([C@H]2C=C(C(=O)OCC=C)O[C@@H](OCCCCO)C2)cc1,-1,0,-1,-1,-1,49*
CCOc1ccc2nc(NS(=O)(=O)c3ccc(NC(C)=O)cc3)sc2c1,0,0,-1,-1,-1,1
CCC(=O)Oc1ccc(-c2nc(-c3cccnc3)no2)cc1,2,1,-1,2,11*,-2
CCOC(=O)c1c(C)[nH]c(C)c1C(=O)Cn1nnc(-c2ccccc2C)n1,0,-1,-1,-2,0,49*
COc1ccc(-c2ccc(/C=C3/C(=N)N4C=CSC4=NC3=O)o2)c([N+](=O)[O-])c1,0,0,-1,2,10,49*
CCOc1ccc(CCNC(=O)Cc2ccc(NC(=O)C3=C(C)OCCS3)cc2)cc1,0,0,-1,0,3,0
COCc1cc(C)nc2sc(C(=O)Nc3cccc(OC)c3)c(N)c12,4.9*,1,0,6,10*,12
SMILES,DAX1 inh-1,DAX1 inh-2,ssDAF12 agonist,hcDAF12 agonist,hgDAF-12 ag,AHR activator
O=[N+]([O-])c1ccc(NCc2ccncc2)cc1,4.6*,-1,-1,-1,-1,0
CCOc1ccc(NC(=O)CN(C)C(=O)c2ccc3c(c2)C(=O)N(CCC(C)C)C3=O)cc1OCC,0,0,0,-2,-3,2
CCC(C)(C)C1CCC(NC(=O)c2ccc(S(=O)(=O)N3CCOCC3)cc2)CC1 (stereo not drawn),-1,0,-2,0,1,1
COc1ccc(/C=N/OCC(=O)NCc2cccs2)c(OC)c1,-1,-1,-1,-2,-1,48*
COCC(=O)Nc1c(C(=O)Nc2ccccc2OC)oc2ccccc12,0,-1,0,3,2,84*
Nc1nc2ccc(Oc3ccccc3)cc2s1,0,1,0,1,12*,.
